Shown are actives, neighbours in structure and some others; about 3.8% of the full set was active somewhere.
FGF22 binding – binders of human FGF22 protein, primary screen, FGF22 synaptogenesis inhibitor project, biophysical, thermal shift, single point. recombinant FGF22 thermal shift, SYPRO orange fluorescence; percent of sucrose octasulfate shift, DMSO zero. activity (Tm shift, normalised), % at 9.99 µM. 1.5% of 340,000 active. AID 651658, 2012;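 active = mean Tm shift, scaled 0 neutral to 100 positive control, at about 1.3% or above, every replicate too, limit read from the data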
Target sequence (Q9HCT0 whole entry, looked up): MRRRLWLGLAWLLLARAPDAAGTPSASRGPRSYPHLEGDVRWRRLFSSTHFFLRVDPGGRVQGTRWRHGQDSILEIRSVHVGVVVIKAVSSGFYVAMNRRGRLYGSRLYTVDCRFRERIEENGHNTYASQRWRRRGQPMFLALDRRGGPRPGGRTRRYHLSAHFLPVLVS
ADAM10 inh – human ADAM10 inhibitors, primary screen, biochemical, QFRET, HTS. Disintegrin and metalloproteinase domain-containing protein 10 (Homo sapiens), O14672. inhibition, % at 7 µM. recombinant ADAM10, EDANS/DABCYL FRET peptide cleavage, 3 h. 0.62% of 370,000 active. AID 720582, 2013;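 active = inhibition above a per-campaign cutoff equal to the mean of compounds falling between control-based bounds plus 3 SD, cut at about 20% in these data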;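 note: 0% = DMSO wells while the 100% control is not disclosed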
KLK7 zymogen act – proKLK7 zymogen activators, primary screen, biochemical, fluorescence intensity; Kallikrein-7 (Homo sapiens), P49862; purified proKLK7, EDANS-DABCYL substrate fluorescence; 100% is mature enzyme control, 0% vehicle; activation, % at 7 µM; 0.9% of 370,000 active; AID 652039, 2013;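 active = activation above the mean of all tested compounds plus 3 SD, computed per campaign excluding outliers beyond control limits, cut at about 13% in these data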
Target sequence (P49862 whole entry, looked up): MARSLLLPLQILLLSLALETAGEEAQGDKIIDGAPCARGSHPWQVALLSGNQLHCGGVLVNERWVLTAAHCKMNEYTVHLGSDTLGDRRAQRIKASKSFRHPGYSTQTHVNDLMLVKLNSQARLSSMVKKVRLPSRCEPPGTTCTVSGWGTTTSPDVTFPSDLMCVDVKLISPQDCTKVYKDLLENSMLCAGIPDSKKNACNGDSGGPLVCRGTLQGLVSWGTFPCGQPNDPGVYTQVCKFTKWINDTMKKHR
Ecoli rRNA inh – reduced GFP signal of wild-type E. coli, primary screen, bacterial rRNA inhibitor project, GFP/RFP fluorescence, OD600, single point | 1.6% of 350,000 active | E. coli WT GFP vs humanized-ribosome RFP mutants, 24 h; active compounds read low; DMSO median 0, no signal -100 | GFP signal change (wild-type ribosome), % (test concentration not listed);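 active = significant combined selectivity score with lowered wild-type GFP, culture density cut under 30%, mutant RFP and density less affected; inactive = any of these conditions unmet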
ADAM17 inh – ADAM17 inhibitors, primary screen, biochemical, QFRET; Disintegrin and metalloproteinase domain-containing protein 17 (Homo sapiens), P78536; recombinant ADAM17, EDANS/DABCYL FRET peptide cleavage; inhibition, % at 6.95 µM; 0.83% of 370,000 active;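 active = inhibition above the mean of compounds lying between control limits plus 3 SD, set per campaign, cut at about 8.5% in these data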;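 note: 0% = DMSO-only wells as the low control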
* hit, by the source's call.

How did C=CCn1c(-c2cc3c(s2)CCC(CC)C3)n[nH]c1=S (stereo unspecified) do in these assays?
FGF22 binding: 0; ADAM10 inh: -178; KLK7 zymogen act: -26; Ecoli rRNA inh: -38*; ADAM17 inh: -44

What do the screens show for `O=C1N[C@@H](Cc2ccccc2)COCc2cn(nn2)CC[C@@H]1Cc1ccc(Cl)cc1`?
Ecoli rRNA inh: -2

What do the screens show for `Clc1ccc(-c2nc3ccc(Cl)cn3c2Cc2cccc(Cl)c2)cc1`?
FGF22 binding: 0; ADAM10 inh: -12; KLK7 zymogen act: -4; Ecoli rRNA inh: -13; ADAM17 inh: -6

How did CN1CCC(=NNC(=O)C(=O)Nc2cccc(Br)c2)CC1 do in these assays?
FGF22 binding: 43*; ADAM10 inh: 1; KLK7 zymogen act: 0; Ecoli rRNA inh: 11; ADAM17 inh: 0

How did CCOc1ccc(OCCn2nnc3ccccc3c2=O)cc1 do in these assays?
FGF22 binding: 44*; ADAM10 inh: -10; KLK7 zymogen act: 0; Ecoli rRNA inh: 2; ADAM17 inh: -4

What do the screens show for `COc1cc(CNc2ccc(N3CCN(C(C)=O)CC3)cc2)ccc1OCc1ccc(F)cc1`?
FGF22 binding: -1; ADAM10 inh: -47; KLK7 zymogen act: -1; Ecoli rRNA inh: -27*; ADAM17 inh: -22

Results for CCOC(=O)C1=C(C)N(C)C(=S)NC1c1cccc(Cl)c1Cl (stereo unspecified) ?
FGF22 binding: 0; ADAM10 inh: -6; KLK7 zymogen act: 0; Ecoli rRNA inh: -24*; ADAM17 inh: 0

What do the screens show for `CN1C(=O)c2cc(NC(=O)c3ccccc3Cl)ccc2OC[C@H]2O[C@H](CC(=O)NCC(F)(F)F)CC[C@H]21`?
FGF22 binding: 0

What do the screens show for `CN1c2ccc(Br)cc2[C@H]2[C@H](CCN2S(=O)(=O)c2cccc(F)c2)[C@@H]1CO`?
FGF22 binding: 0; Ecoli rRNA inh: -49

How did O=[N+]([O-])c1cc(-c2cnc3ccccc3n2)ccc1Cl do in these assays?
FGF22 binding: 44*; ADAM10 inh: -3; KLK7 zymogen act: -1; Ecoli rRNA inh: 17; ADAM17 inh: -1

What do the screens show for `CN(C)CCCNC(=O)[C@H]1[C@H](CO)[C@H]2Cn3c(ccc(-c4cccc(F)c4)c3=O)[C@@H]1N2`?
Ecoli rRNA inh: 2

Results for O=C(C1CCCO1)N1CCN(C(=S)Nc2ccc(F)cc2)CC1 (stereo unspecified) ?
FGF22 binding: 0; ADAM10 inh: -1; KLK7 zymogen act: -1; Ecoli rRNA inh: 10; ADAM17 inh: -3

Results for Cc1ccc(C)c(NC(=S)N2CCC(c3nc4ccccc4s3)CC2)c1 ?
FGF22 binding: 0; ADAM10 inh: 2; KLK7 zymogen act: 1; Ecoli rRNA inh: -35*; ADAM17 inh: 0

What do the screens show for `O=C(Nc1cc(Br)ccc1O)C1CC(c2c(F)cccc2Cl)=NO1` (stereo unspecified)?
FGF22 binding: 0; ADAM10 inh: 16; KLK7 zymogen act: -1; Ecoli rRNA inh: -36*; ADAM17 inh: 7

Results for COc1ccccc1/C=C/C(=O)NCC(=O)N/N=C/c1ccccc1[N+](=O)[O-] ?
FGF22 binding: 0; ADAM10 inh: -14; KLK7 zymogen act: 0; Ecoli rRNA inh: -10; ADAM17 inh: 5

What do the screens show for `O=C(Cc1cccc(NC(=O)C2CCN(C(=O)C3CCCC3)CC2)c1)Nc1cccc(C(=O)N2CCCC2)c1`?
FGF22 binding: 0; ADAM10 inh: 1; KLK7 zymogen act: 0; Ecoli rRNA inh: -21*; ADAM17 inh: -1

What do the screens show for `CC(C)C(=O)Nc1ccc2c(c1)C(=O)N(C)[C@@H]1CC[C@@H](CC(=O)NC3CCCC3)O[C@@H]1CO2`?
Ecoli rRNA inh: 3

What do the screens show for `CCCC(=O)Nc1cc(-c2cn3cccnc3n2)ccc1OC`?
ADAM10 inh: -297; KLK7 zymogen act: 5; ADAM17 inh: -103

Results for Cc1ccsc1C(=O)OCC(=O)Nc1ccc(Cl)cn1 ?
FGF22 binding: 0; ADAM10 inh: -26; KLK7 zymogen act: 0; Ecoli rRNA inh: -23*; ADAM17 inh: -2

What do the screens show for `CC(NS(=O)(=O)c1ccccc1)C(=O)Nc1ccc(S(N)(=O)=O)cc1` (stereo unspecified)?
ADAM10 inh: 3; KLK7 zymogen act: -1; ADAM17 inh: 2

How did CCCCOc1ccc(C(=O)N/C(=C\c2cccc([N+](=O)[O-])c2)C(=O)OCCC)cc1 do in these assays?
ADAM10 inh: 2; KLK7 zymogen act: -1; ADAM17 inh: -1

What do the screens show for `Cc1ccc(-c2cc3ccccc3nc2N)cc1`?
FGF22 binding: 0; ADAM10 inh: -431; KLK7 zymogen act: 2; Ecoli rRNA inh: -18; ADAM17 inh: -152

What do the screens show for `N#CC1=C(N)Oc2ccc3ccccc3c2C1c1cccnc1` (stereo unspecified)?
FGF22 binding: 43*; ADAM10 inh: 6; KLK7 zymogen act: 0; Ecoli rRNA inh: -57; ADAM17 inh: 1

How did COc1cccc(S(=O)(=O)N2CCCCN3[C@H](CO)[C@@H](c4ccc(C#CCC(C)C)cc4)[C@@H]3C2)c1 do in these assays?
FGF22 binding: -1; Ecoli rRNA inh: -4

How did Nc1cc(=O)[nH]n1C1CCCCC1 do in these assays?
FGF22 binding: 43*; ADAM10 inh: 0; KLK7 zymogen act: 0; Ecoli rRNA inh: 13; ADAM17 inh: 0

Results for O=C(C1CC1)N1C[C@@H]2[C@H](c3ccccc31)[C@@H](CO)N2C(=O)c1ccccc1F ?
Ecoli rRNA inh: 0

Results for CC(c1ccon1)N(C)C(=O)c1ccc2nc(Cc3cccc(Cl)c3)oc2c1 (stereo unspecified) ?
FGF22 binding: 0; ADAM10 inh: -2; KLK7 zymogen act: -1; Ecoli rRNA inh: -28*; ADAM17 inh: 2

Results for CN(C1CCCCC1)S(=O)(=O)c1ccc(NC(=O)c2ccc(Br)o2)cc1 ?
ADAM10 inh: 20*; KLK7 zymogen act: 1; ADAM17 inh: 6

What do the screens show for `CN1C(=O)c2cc(NC(=O)c3cccs3)ccc2OC[C@@H]2O[C@H](CC(=O)N3CCCCC3)CC[C@@H]21`?
Ecoli rRNA inh: -5

Results for CO[C@@H]1CN(C)C(=O)c2cc(NC(=O)C3CCOCC3)ccc2OC[C@@H](C)N(S(=O)(=O)c2ccc(Cl)cc2)C[C@H]1C ?
FGF22 binding: 0

Results for O=C(O)[C@H](Cc1ccccc1)NC(=O)C(c1ccccc1)(c1ccccc1)c1ccccc1 ?
FGF22 binding: 0; ADAM10 inh: -4; KLK7 zymogen act: 0; Ecoli rRNA inh: -23*; ADAM17 inh: 0

Assay outcomes as filed in PubChem BioAssay.
